From PubChem BioAssay (Tox21)
Inconclusive results are not listed. A number with no mark means an inactive call. The call rests on the fitted dose curve; in most records, active means well fitted cell-killing curve with a large enough effect in the repeat runs; inconclusive means weak or mixed curves; inactive means flat fitted curve, though single readings scatter.

Experiment: qHTS RealTime-Glo MT Cell Viability Assay in HepG2 cells - 24 hour (AID 1224867); further: nearly all actives have a fitted effect of over 50% in size
Conditions: RealTime-Glo luminescence; series mostly up to 76.8 µM; activity change, negative = cytotoxicity: at the top concentration
Excerpt: U.S. Tox21 Program National Center for Advancing Translational Sciences [NCATS] NIH Chemical Genomics Center [NCGC] U.S. Environmental Protection Agency [EPA] National Institutes of Environmental Health Sciences [NIEHS] National Toxicology Program [NTP] U.S. Food and Drug Administration [FDA] Tox21 Assay Overview: Measure of cell viability is critical in the cell-base assay. Analysis of cell viability is necessary for the characterization of cell responses to cytotoxic drugs and environmental stress. A RealTime-Glo MT Cell Viability Assay to monitor cell viability in real time of continues cell culture during 40 hours of compound treatment was used to screen Tox21 10K library compounds in HepG2 cells. The RealTime-Glo MT Cell Viability Assay is a nonlytic, homogeneous, bioluminescent method to measure cell viability in real time using a simple, plate-based method. The assay involves adding NanoLuc luciferase and a cell-permeant prosubstrate to cells in culture. Viable cells reduce the proprietary prosubstrate to generate a substrate for NanoLuc luciferase. This substrate diffuses from cells into the surrounding culture medium, where it is rapidly used by the NanoLuc Enzyme to produce a luminescent signal. The signal correlates with the number of viable cells, making the assay well suited for cytotoxicity studies.
Tox21 Assay Protocol Summary: The mixture of HepG2 cell suspension and reagents were dispensed at 600cells/6 ul/well in 1536-well tissue culture treated black solid bottom plates using a Multidrop dispenser. After the assay plates were incubated at a 37 C/5% CO2 incubator for 5 hours, 23 nL of compounds dissolved in DMSO, positive and negative controls was transferred to the assay plate by a pintool work station. The plates were incubated at 37 C for 40 hours. The luminescence intensity were measured at 0h, 8h, 16h, 24h, 32h and 40h time points using ViewLux plate reader during compound treatment.
On the % scale 0 is the no-effect control and ±100 the full control effect.

| Structure (SMILES) | activity change, negative = cytotoxicity |
| --- | --- |
| N[C@@H]1C[C@H]1c1ccccc1 | 0.786% [at 35.3 µM] |
| CCN1CCCC1CNC(=O)C(O)(c1ccccc1)c1ccccc1 (stereo not given) | 2.24% [at 35.3 µM] |
| COc1cccc(C=O)c1 | -0.321% |
| Nc1c(Cl)c(F)nc(OCC(=O)O)c1Cl | 1.39% |
| COC[C@@H](NC(C)=O)C(=O)NCc1ccccc1 | 5.17% [at 35.3 µM] |
| BrCCc1ccccc1 | -1.02% |
| CC1=C2[C@H]3OC(=O)[C@@H](C)[C@@H]3CC[C@@]2(C)C=CC1=O | 4.51% [at 35.3 µM] |
| CC(=O)OCC1=C(C(=O)O)N2C(=O)[C@@H](N)[C@H]2SC1 | 0.275% [at 15.8 µM] |
| COP(=O)(OC)O/C(C)=C/C(=O)N(C)C | 0.0644% |
| CCCC(C)(COC(N)=O)COC(N)=O | -0.235% |
| CC[C@H](N)c1ccccc1 | 2.58% |
| O=[N+]([O-])c1cccc(CCl)c1 | 0.0261% |
| O=C/C=C/c1ccco1 | 5.78% |
| CCCOC(=O)c1cncn1C(C)c1ccccc1 (stereo not given) | -0.637% [at 35.3 µM] |
| NCC1(CC(=O)O)CCCCC1 | 0.873% [at 35.3 µM] |
| O=C1CC(=O)NC(=O)N1 | 2.7% |
| C=C(C)[C@H]1CN[C@H](C(=O)O)[C@H]1CC(=O)O | 1% [at 35.3 µM] |
| CCN(CCO)CCO | -0.26% |
| CC(C)c1ccc(O)cc1 | 0.84% |
| O=C(Cl)OCc1ccccc1 | 0.2% |

| Structure (SMILES) | activity change, negative = cytotoxicity |
| --- | --- |
| CON(C)C(=O)Nc1ccc(Br)c(Cl)c1 | -0.847% |
| O=C(O)C(F)(F)C(F)(F)C(F)(F)C(F)(F)C(F)(F)C(F)(F)F | 2.52% |
| CC(O)CCl (stereo not given) | 2.37% |
| CCOC(=O)Nc1cccc(OC(=O)Nc2ccccc2)c1 | 1.42% |
| CC(=O)CN(CC(C)=O)N=O | 1.33% |
| CCCCOC(C)=O | 0.371% |
| C=C1C[C@@H]2[C@H](CC[C@]3(C)C(=O)CC[C@@H]23)[C@@]2(C)C=CC(=O)C=C12 | -17.3% [at 35.3 µM] |
| N#CN | 2.57% [at 200 µM] |
| CC(Cc1ccccc1)NCCn1cnc2c1c(=O)n(C)c(=O)n2C (stereo not given) | -1.08% |
| N#CN=C1SCCN1Cc1ccc(Cl)nc1 | -1.24% |
| CCN(CCO)CCn1c(Cc2ccccc2)nc2c1c(=O)n(C)c(=O)n2C | 3.14% [at 35.3 µM] |
| COc1ccc2c(C(=O)c3ccc(Cl)cc3)c(C)n(CC(=O)O)c2c1 | 0.891% [at 35.3 µM] |
| C=CC=O | 0.416% |
| Brc1c(Br)c(Br)c(Br)c(Br)c1Br | -11.6% [at 6.97 µM] |
| Oc1ccc2c3c1O[C@H]1[C@@H](O)C=C[C@H]4[C@@H](C2)NCC[C@@]341 | -2.24% |
| c1cncc([C@@H]2CCCCN2)c1 | 0.541% |
| Cc1ccc(S(=O)(=O)N[C@@H](CCCCN)C(=O)CCl)cc1 | 1.14% [at 35.3 µM] |
| O=C(O)CBr | 1.03% |
| CCCN1CCC[C@@H]2Cc3[nH]ncc3C[C@H]21 | -0.0746% [at 35.3 µM] |
| CCc1cc(OC)c(C[C@H](C)N)cc1OC | -6.57% |
